An excerpt weighted towards active compounds, which were near 3.5% of everything screened.
FBW7 activator: FBW7 E3 ligase activators, primary screen, biochemical, AlphaScreen, human | AlphaScreen FBW7–phospho-cyclin E peptide binding, activator screen | normalized activity (activation), % at 26.1 µM | F-box/WD repeat-containing protein 7 (Homo sapiens), Q969H0 | 0.13% of 650,000 active | AID 1259310, 2017; in the data active = normalized activity above about 1.9%;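 note: purified mutant Fbw7 with reduced substrate affinity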
TEAD-YAP block: TEAD-YAP interaction inhibition, primary screen, TEAD-YAP interaction inhibitor project, luminescence, HEK-TIYL cells; TEAD-Gal4/YAP UAS-luciferase luminescence; inhibition, % at 9.12 µM; 1.4% of 640,000 active; AID 1259422, 2018; in the data active = inhibition above about 32%;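 note: 0% = median of test compound wells and 100% = reference inhibitor wells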
MITF primary: MITF inhibitors, primary screen, biochemical, AlphaScreen, human | AlphaScreen MITF homodimerization, bead proximity signal | inhibition, % at 2.6 µM | 0.91% of 650,000 active | AID 1259374, 2018; in the data active = inhibition above about 50%;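 note: 0% = vehicle wells with protein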
Target sequence (O75030 whole entry, looked up): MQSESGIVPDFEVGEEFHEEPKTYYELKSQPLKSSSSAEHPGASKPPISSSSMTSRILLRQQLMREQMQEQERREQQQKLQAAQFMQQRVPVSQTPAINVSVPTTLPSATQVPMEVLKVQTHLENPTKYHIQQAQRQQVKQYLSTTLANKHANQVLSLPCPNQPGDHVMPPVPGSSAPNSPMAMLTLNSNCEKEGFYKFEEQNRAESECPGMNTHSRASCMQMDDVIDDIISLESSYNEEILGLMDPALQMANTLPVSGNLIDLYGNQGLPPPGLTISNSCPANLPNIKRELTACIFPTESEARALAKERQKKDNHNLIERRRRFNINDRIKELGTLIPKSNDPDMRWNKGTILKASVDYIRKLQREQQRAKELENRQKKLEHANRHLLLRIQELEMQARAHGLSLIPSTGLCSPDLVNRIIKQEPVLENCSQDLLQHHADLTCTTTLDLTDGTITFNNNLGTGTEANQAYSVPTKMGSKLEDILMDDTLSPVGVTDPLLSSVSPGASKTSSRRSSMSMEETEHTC
GPR151 activ: activators of human GPR151, primary screen, cell-based, PathHunter beta-arrestin, luminescence; 1% of 650,000 active; PathHunter beta-arrestin GPR151 cells; G-protein coupled receptor 151 (Homo sapiens), Q8TDV0; AID 1508602, 2020; activation, % at 11.2 µM; in the data active = activation above about 4.9%;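 note: 0% = median of compound wells and 100% = cells with positive control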
An asterisk follows results filed as active.

SMILES	FBW7 activator	TEAD-YAP block	MITF primary	GPR151 activ
Oc1ccc(Br)c2ccc(/C=C/c3ccccc3)nc12	0	-23	13	0
CN1C=CC=C/C1=C(/C#N)c1nc2ccccc2s1	0	-14	3	0
COc1ccc(-c2cnc3ccc(NCCc4ccccn4)nn23)cc1	0	36*	-9	0
CCCN1CCC2(CC1)NC(=O)N(CC(=O)NCCc1ccc(OC)c(OC)c1)C2=O	2.7*	8	15	0
O=C(N/N=C\c1cccc([N+](=O)[O-])c1O)c1cnccn1	-1	-7	77*	1
Cc1nc(C)n(-c2ccc(Nc3nccc(-c4cc(F)cc(-c5cnn(C)c5)c4)n3)cc2)n1	0	-1	9	-1
N#C/C(=C/c1ccc(-c2ccc([N+](=O)[O-])cc2)o1)C(N)=O	2.4*	15	12	0
Cc1nc(C)n(-c2ccc(Nc3nccc(-c4cccc(-n5ccnn5)c4)n3)cc2)n1	0	44*	15	4
COc1ccc(CC(=O)Nc2cc(Nc3ccccc3-c3ncco3)c(C(F)(F)F)cn2)cc1	0	54*	-14	-1
O=C(NCCCO)c1ccc(/C=N/O)nc1	0	3	19	0
CCOC(=O)COc1ccc2c(C)c(-c3ccccc3)c(=O)oc2c1	0	0	2	-2
CCOc1ccc(-c2cn3ccsc3n2)cc1	0	43*	12	-2
CCOC(=O)N1CCN(S(=O)(=O)c2cc(Br)cc3c2N(C(C)=O)CC3)CC1	0	3	4	0
Cc1cccc(NS(=O)(=O)c2cc(Br)cc3c2N(C(=O)C2CC2)CC3)c1	0	71*	0	1
COc1cc(-c2cc(C(=O)O)c3c(-c4ccccc4)[nH]nc3n2)ccc1O	1	-12	-8	-1
CC(C)c1ccc(OCC(=O)Nc2ncn[nH]2)c(Br)c1	0	63*	9	-4
O=C(/C=C/Nc1ccccc1[N+](=O)[O-])c1ccccc1	0	67*	11	-5
Cc1ccc(NC(=O)/C(C#N)=C\c2ccccc2O)cc1	0	30	9	-1
COc1ccc(-n2nc(C(=O)N(C)C3CCCCC3)c3ccccc3c2=O)cc1	0	-5	3	-1
Cn1c(=O)c2c(O)cc(=O)[nH]c2n(C)c1=O	0	14	6	1
Cc1cc(-n2c(C)ccc2C)c2ccccc2n1	0	-6	2	0
COc1ccc(S(=O)(=O)NC(C)C(=O)Nc2ccccc2)cc1 (configuration not stated)	0	0	16	0
CSc1ccc(/C=C/c2ccc3cccc(O)c3n2)cc1	0	34*	13	-7
Cc1nn(C)cc1COC(=O)c1ccc([N+](=O)[O-])cc1	0	1	-4	-3
OCC1(Cc2ccccc2)CCN(Cc2cccc3nonc23)CC1	0	2	0	2
SMILES	FBW7 activator	TEAD-YAP block	MITF primary	GPR151 activ
C=CCNC(=O)CCc1nc(-c2ccc(C(C)(C)C)cc2)no1	0	35*	5	-1
CC(=O)NC(C(=O)OCc1cnc(-c2ccccc2)s1)C(C)C (configuration not stated)	0	59*	4	-7
O=C(c1nc2sccn2c1CNCCc1ccncc1)N1CCCCCCC1	0	3	-13	0
CCCCc1ccc(-c2nc(Nc3ccc(C(F)(F)F)cc3)c3ccccc3n2)cc1	0	38*	-8	0
Cc1ccc2c(N)c(C(=O)N3c4ccccc4Sc4ccccc43)sc2n1	0	6	4	0
Cc1ccc2c(CSc3nc(N)cc(N)n3)cc(=O)oc2c1	0	-10	8	1
O=C(c1cn(-c2ccccc2)nc1-c1cccs1)N1CCOCC1	0	-15	-16	1
Cc1nn(CC(=O)N2CCc3ccccc32)c(C)c1[N+](=O)[O-]	0	-3	14	0
COc1cc(/C=N/NC(=O)c2ccccn2)ccc1OC(C)=O	0	-51	6	-2
CCC(/C=N/NC(=O)COc1ccccc1OC)CC	0	7	11	1
Cc1ccc(C)c(CSc2nc3ccsc3c(=O)n2CCCCC(=O)O)c1	0	57*	2	0
OCCCNc1ccc2ncc(-c3cccc(O)c3)n2n1	0	72*	-11	0
COC(=O)c1cc(S(=O)(=O)Nc2ccc(C)c(Cl)c2)c[nH]1	0	-1	-5	2
CNC(=O)c1ccccc1Nc1cc(NC(=O)C2CCc3ccccc32)ncc1C(F)(F)F (configuration not stated)	0	79*	16	-2
CC(=O)c1cccc(N=Cc2ccc(OC(=O)c3ccccn3)cc2)c1	0	-7	20	-2
COc1ccc(-c2nc(NC3CC3)c3ncn(-c4ccsc4)c3n2)cc1	0	50*	3	2
O=Cc1cccc(-c2ccc(N3CCOCC3)nc2)c1	0	47*	7	-3
COc1ccc(-c2nc3s/c(=C\c4ccccc4F)c(=O)n3n2)cc1	0	-6	2	0
CN1CCNC(=O)C1CC(=O)N1CCC2(CC1)NC(=O)c1cccnc1N2C (configuration not stated)	0	-5	-2	1
c1ccc2[nH]c(-c3cc(-c4cc(-c5nc6ccccc6[nH]5)c5ccccc5n4)nc4ccccc34)nc2c1	0	82*	11	-10
CCC(=O)NC(c1ccccc1)c1cc([N+](=O)[O-])c2cccnc2c1O (configuration not stated)	-1	-6	84*	-1
CN=c1scc(-c2ccccc2)n1/N=C/c1ccsc1	0	99*	29	-2
Cc1c(Cl)cccc1NC(=O)c1cc(S(=O)(=O)NCc2ccc(F)cc2)ccc1F	0	6	-3	-1
COc1cccc(C(=O)Nc2nnc(SC)s2)c1	0	43*	-3	-10
Cc1oc2c(c1C(=O)O)C(=O)c1ccccc1C2=O	0	-6	0	1
SMILES	FBW7 activator	TEAD-YAP block	MITF primary	GPR151 activ
COC(=O)C(=NNc1ccc2c(c1)OCCO2)C(=O)OC	1	80*	-1	-2
Cc1ccc(N2C(=O)/C(=C/c3ccco3)C(=O)NC2=S)cc1	0	-6	-15	1
CCOC(=O)C1=C(CN2CCCc3ccccc32)NC(=O)NC1c1ccccc1 (configuration not stated)	0	17	-1	-2
CN1C(=O)/C(=C/c2cc(Br)ccc2O)NC1=S	0	80*	-28	1
CC(Nc1cccc2ccccc12)C(=O)N/N=C/c1cc([N+](=O)[O-])ccc1O (configuration not stated)	0	67*	24	2
Cc1nc(C)n(-c2ccc(Nc3ncc(Br)c(-c4cnn(C)c4)n3)cc2)n1	0	77*	8	0
CCOC(=O)C1=C(C)NC2=C(C(=O)CC(c3cccs3)C2)C1c1ccsc1 (configuration not stated)	0	55*	8	0

Compound activity as filed in PubChem.
